In the library only some 11% were active in any assay of this set; here they are far more common.
G9a block: inhibitors of human histone lysine methyltransferase G9a | 350,000 tested, 8.8% active | AID 504332 | Q96KQ7 | Potency, µM (highest dose often 102 µM), actives largely listed as inhibitors | G9a H3K9 monomethylation, AlphaScreen, 2 h; further: nearly all actives have a fitted effect of over 75% in size
Target sequence (Q96KQ7 913-1193 limits assumed): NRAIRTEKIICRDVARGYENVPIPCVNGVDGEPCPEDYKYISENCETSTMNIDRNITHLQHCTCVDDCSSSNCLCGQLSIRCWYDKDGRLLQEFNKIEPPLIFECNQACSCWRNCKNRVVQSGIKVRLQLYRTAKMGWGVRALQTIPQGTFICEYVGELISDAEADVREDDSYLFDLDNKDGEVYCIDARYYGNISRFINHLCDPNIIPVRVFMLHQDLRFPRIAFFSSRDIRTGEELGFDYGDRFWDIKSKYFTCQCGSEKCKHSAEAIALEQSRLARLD
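Quantitative HTS format: methyltransferase activity on a biotin-tagged H3K9 peptide is measured by AlphaScreen, using a rabbit anti-monomethyl-H3K9 antibody with streptavidin donor and anti-IgG acceptor beads. Final levels are 20 nM enzyme, 500 nM peptide, 20 uM SAM; 2 h RT.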
Tau fluor cs: counter-screen for tau fibril formation inhibitors; AID 1463; tau K18 P301L Alexa594 fluorescence, heparin fibrillization; 280,000 tested, 0.93% active; Potency, µM (series often up to 57.7 µM); further: nearly all actives have a fitted effect of over 55% in size
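Human K18 P301L tau (15 uM unlabeled plus 0.24 uM Alexa 594-labeled, final) in 100 mM sodium acetate pH 7 was mixed with compound and 20 uM heparin and incubated 6 hr at 37 C.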
Tau FP inhib: tau fibrillization inhibition (FP). P10636. K18 P301L tau heparin fibrillization, Alexa594 FP, 6 h. Potency, µM (highest dose often 57.7 µM), actives largely listed as inhibitors. 280,000 tested, 0.39% active. AID 1468; further: nearly all actives have a fitted effect of over 55% in size
Target sequence (P10636 561-689 P618L limits assumed): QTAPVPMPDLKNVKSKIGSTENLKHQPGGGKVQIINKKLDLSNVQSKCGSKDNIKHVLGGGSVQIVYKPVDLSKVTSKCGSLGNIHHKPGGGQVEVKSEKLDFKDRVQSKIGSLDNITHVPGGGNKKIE
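Human tau K18 […] P301L fragment, 15 uM unlabeled plus 0.24 uM Alexa 594-labeled tau (final), with compound and 20 uM heparin in 100 mM sodium acetate pH 7; 6 hr at 37 C, then Alexa 594 FP read.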
Tau ThT inhib: blocks human tau fibril formation measured by thioflavin T | P10636 | recombinant tau K18 P301L, heparin-induced fibrillization, ThT fluorescence | Potency, µM (top dose mostly 57.4 µM), usual class: inhibitors | 270,000 tested, 2.1% active; further: nearly all actives have a fitted effect of over 55% in size
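Fibril formation assay: tau K18 P301L at 15 uM with trace Alexa 594 label, heparin inducer 20 uM, pH 7 sodium acetate buffer, 37 C for 6 hr; endpoint ThT signal.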
Sfp PPTase inh: inhibitors of Bacillus subtilis Sfp phosphopantetheinyl transferase; Q9F4F7; Biochemical Sfp PPTase activity, qHTS; Potency, µM, actives largely listed as inhibitors; 310,000 tested, 3.5% active; AID 1490;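 further: the enzyme is Sfp with the accession as filed and its product quenches rhodamine fluorescence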
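Step 1, compound plus 15 nM Sfp-PPTase, 15 min, room temperature. Step 2, add rhodamine-CoA (5 uM) and BHQ-2-YbbR (12.5 uM). Step 3, read 525/598 nm fluorescence at 0 and 30 min.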
Coupling enz: counter-screen for Giardia aldolase inhibitors: coupling enzyme system | AID 2472 | activity change, negative = inhibition, % at 58.2 µM, hits read low | 290,000 tested, 0.67% active | coupling enzyme system counterscreen, AmpLite Red fluorescence; in the data active means activity change below about -30%
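First, compound is pin-transferred into glyceraldehyde-3-phosphate coupling-enzyme reagent at 57.5 uM final and held 10 min at RT. Next, substrate, coupling system and AmpLite Red are added. After 20 min RT, fluorescence (525/598 nm) is read.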
Large screens that a line does not name were inactive; [ ] = another dose, or the depositor's remark. Unless noted, the call rests on the fitted dose curve; in most records, active means well fitted curve in the direction sought with a large enough effect; inconclusive means small, poorly fitted or top-dose-only effect, or another doubt; inactive means no such curve, though single readings can be large; an effect the other way counts as inactive or inconclusive.

CN(CC(=O)Nc1ccc(F)cc1)C(=O)C1CCN(C(=O)Nc2ccccc2)CC1	none (no result: Tau fluor cs, Tau FP inhib, Tau ThT inhib, Sfp PPTase inh, Coupling enz)
COC(=O)c1c(NC(=O)CS(=O)(=O)c2ccc(C)cc2)sc2c1CCCC2	none (no result: Sfp PPTase inh, Coupling enz)
Oc1ccc(-c2csc(-c3c[nH]c4ccccc34)n2)c(O)c1	Tau fluor cs 10µM[quencher], Tau FP inhib inconclusive, Tau ThT inhib 6.3µM
CC(C)c1nc(=S)n(-c2ccccc2)[nH]1	G9a block 10µM
O=C(/C=C/c1ccc(Cl)cc1)NC(=S)NN1CCCCC1c1cccnc1 (stereo not given)	G9a block 22.4µM, Tau ThT inhib inconclusive
CCOc1ccc(OCC)c(NS(=O)(=O)c2ccc(-c3coc(C)n3)cc2)c1	Tau fluor cs inconclusive (no result: Sfp PPTase inh, Coupling enz)
COc1ccccc1-c1nnc(SCC(=O)N2CCOCC2)n1-c1ccccc1	none
Cn1c(=O)[nH]c(=O)c2c1nc(SCCO)n2CC(O)COc1ccccc1 (stereo not given)	G9a block 16µM, Sfp PPTase inh 5µM
CCOc1cc(C(C(=O)NCC2CCCO2)N(C(=O)Cn2nnc3ccccc32)c2ccc(NC(C)=O)cc2)ccc1O (stereo not given)	G9a block 45µM (no result: Tau fluor cs, Tau FP inhib, Tau ThT inhib)
O=C(Cn1cnc2scc(-c3cccc([N+](=O)[O-])c3)c2c1=O)NCc1ccco1	Sfp PPTase inh inconclusive
COc1cccc(CNC(=O)C2CCN(c3nnc(-n4c(C)ccc4C)s3)CC2)c1OC	Tau ThT inhib inconclusive (no result: Sfp PPTase inh, Coupling enz)
CCOC(=O)C1CCCN(C/C=C/c2ccccc2)C1 (stereo not given)	G9a block 40µM (no result: Tau fluor cs, Tau FP inhib, Tau ThT inhib)
COc1ccc(C2=CC(c3ccc(OC)c(OC)c3)NC(=S)N2)cc1 (stereo not given)	G9a block 32µM, Tau FP inhib inconclusive, Tau ThT inhib inconclusive
Cc1cccc(Cn2nnc3c(=O)[nH]c(C4CCCN(C(=O)c5ccccc5Cl)C4)nc32)c1 (stereo not given)	none (no result: Sfp PPTase inh, Coupling enz)
COc1ccc(-n2cnnc2SCC(=O)Nc2ccccc2F)cc1	none (no result: Tau fluor cs, Tau FP inhib, Tau ThT inhib)
CCOC(=O)c1ccc(Nc2c(OCC)c(=O)c2=O)cc1	Tau fluor cs 17.8µM[quencher] (no result: Tau ThT inhib)
CCOCCCNC(=O)C(c1ccccc1)N1Cc2ccccc2C1=O (stereo not given)	none (no result: Sfp PPTase inh, Coupling enz)
O=C(O)c1ccc2c(=O)[nH]c(CCl)nc2c1	G9a block 56µM
COCCCN1C(=O)C(=O)/C(=C(/O)c2ccc(S(=O)(=O)N3CCCCC3)cc2)C1c1ccc(F)cc1 (stereo not given)	none (no result: Tau fluor cs, Tau FP inhib, Tau ThT inhib, Coupling enz)
Cc1cc(C)cc(-n2c(C)cc(/C=N/NC(=O)c3ccncc3)c2C)c1	none
CCC(c1nnnn1CCc1ccccc1)N1CCN(C(=O)c2ccco2)CC1 (stereo not given)	G9a block 50µM
COc1ccccc1C(=O)Nc1ccc(N2CCCCC2)cc1	G9a block 50µM, Tau ThT inhib inconclusive
Cc1[nH]n(-c2ccccc2)c(=O)c1N=O	none
O=C(O)c1c[nH]c(=S)n1-c1ccc(F)cc1	G9a block 28µM, Sfp PPTase inh 11µM
Clc1cccc(OCCCCCN2CCOCC2)c1	none (no result: G9a block, Tau fluor cs, Tau FP inhib, Tau ThT inhib)
Cc1cccc(C(=O)N2CCc3cc(CNC(=O)CCc4ccccc4)ccc32)c1	none (no result: Sfp PPTase inh, Coupling enz)
CCCCCCn1c(SCC(=O)OC)nc2c1c(=O)[nH]c(=O)n2C	G9a block 1.6µM, Sfp PPTase inh 16µM
Cn1c(-c2sccc2OCc2ccccc2)n[nH]c1=S	G9a block 2.8µM
CCN1C(=O)C(Cc2nc3ccccc3c(=O)n2-c2ccc(OC)cc2)c2cc(C)ccc21 (stereo not given)	G9a block inconclusive (no result: Sfp PPTase inh, Coupling enz)
N#Cc1c2n(c(=S)n(-c3ccccc3)c1=O)CCCCC2	none
N#CCCN=C(NS(=O)(=O)c1ccccc1)c1ccccc1	none (no result: Tau fluor cs, Tau FP inhib, Tau ThT inhib)
CN(C)c1ccc(Nc2ncnc3c2c(-c2ccccc2)cn3-c2cccc(Cl)c2)cc1	G9a block 8.9µM, Tau fluor cs inconclusive, Tau ThT inhib inconclusive (no result: Sfp PPTase inh, Coupling enz)
Cc1ccc(NCc2ccc(O)c3ncccc23)cc1C	none
C/[N+]([O-])=C\C1C(=O)CC(C)(C)CC1=O	none
N#Cc1cccc(-c2nccc(-n3ccnc3)n2)c1	G9a block inconclusive, Sfp PPTase inh 50µM (no result: Tau fluor cs, Tau FP inhib, Tau ThT inhib)
OCCN1CCN(C(=S)c2ccc(Br)cc2)CC1	G9a block 22µM, Sfp PPTase inh 32µM
CCC1Oc2ccc(C)cc2N(CC(=O)N(Cc2ccc(C)o2)C2CCCC2)C1=O (stereo not given)	G9a block inconclusive, Tau ThT inhib inconclusive, Sfp PPTase inh 18µM
CC1(OC(=O)c2ccc(Cl)nc2)C(=O)C=C2C=C(C3CC3)OC=C2C1=O (stereo not given)	none (no result: G9a block)
Cc1ccc(NCc2ccc([N+](=O)[O-])s2)cc1	G9a block 40µM (no result: Tau fluor cs, Tau FP inhib, Tau ThT inhib)
COc1ccc(OC)c(NC(=O)c2cnc(N3CCCCC3)c3ccccc23)c1	Tau ThT inhib inconclusive (no result: Sfp PPTase inh, Coupling enz)
O=C(Nc1cc(C(F)(F)F)ccc1N1CCCCC1)c1ccc(Br)o1	none (no result: Coupling enz)
COc1cc(/C=N/Nc2nc(C)cc(C)n2)ccc1OC(=O)c1ccco1	Tau ThT inhib inconclusive
CCCn1c(=O)c2sccc2n2c(CCCC(=O)NC3CCC(C)CC3)nnc12 (stereo not given)	none (no result: Sfp PPTase inh, Coupling enz)
Nc1ncn(C2O[C@H](CO)[C@@H](O)[C@H]2O)c(=O)n1 (stereo not given in full)	none (no result: Tau fluor cs, Tau FP inhib, Tau ThT inhib, Sfp PPTase inh, Coupling enz)
Clc1cccc(OCCN2CCOCC2)c1	G9a block 25µM
COc1ccc(S(=O)(=O)c2cc3cc(C(C)(C)C)cc(O)c3oc2=O)cc1	G9a block 16µM, Tau ThT inhib inconclusive (no result: Sfp PPTase inh, Coupling enz)
CC1=C(C)C(=O)C(N2CCOCC2)=CC1=O	G9a block 45µM, Tau ThT inhib inconclusive, Coupling enz -60
CC(=O)c1cccc(NC2c3ccccc3C(=O)N2Cc2ccco2)c1 (stereo not given)	none
CC(=O)Nc1cccc(NC(=O)CCc2ccccc2)c1	G9a block inconclusive
